Results on 45 compounds are retold here after PubChem BioAssay AID2417 (National Center for Advancing Translational Sciences (NCATS), 2010).

In all, about 140,000 compounds went through this assay and about 4,300 (3.1%) were called active. Another 21% or so got no clear call; they are omitted. For the sample, actives were picked, then their nearest neighbours and some compounds at random. Unmarked numbers belong to inactive results.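 How the source made its calls: active means readout at or below -70, meaning at least 70% loss of cells showing the perinucleolar compartment, a nuclear body marking cancer cells; inconclusive means readout between -30 and a set limit; inactive means the rest.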

A short description of this assay: High Content Assay for Compounds that inhibit the Assembly of the Perinucleolar Compartment.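 Further: plate controls were DMSO wells for no effect and camptothecin positive control wells for full effect.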 The following applies: PC3M PTB-GFP, PNC prevalence imaging, 16 h; at 10 µM; hits give low values. An excerpt: High Content Assay for Compounds that inhibit the Assembly of the Perinucleolar Compartment NIH Chemical Genomics Center [NCGC] NIH Molecular Libraries Probe Centers Network [MLPCN] MLPCN Grant: MH082371-01A2 Assay Submitter (PI): Sui Huang, Northwestern University, Feinberg School of Medicine, Cell and Molecular Biology, Chicago, Illinois. The perinucleolar compartment (PNC) is a non-membrane-bound nuclear subdomain that is associated with but structurally distinct from the nucleolus. The PNC is a heritable trait, in which the number of PNCs per cell in daughter cells often mimics that of their mother cells. The PNC is heterogeneous in shape, is stable through interphase, disassembles during mitosis, and reassembles in early G1. The PNC is concentrated with newly synthesized RNA polymerase III (pol III) RNAs (MRP RNA, RNAse P H1 RNA, hY RNAs[hY1, 2, 5], Alu RNA, and SRP [7SL] RNA) and RNA binding proteins (nucleolin, PTB, CUG-BP, KSRP, Raver1, Raver2, and Rod). […] Extensive in vitro studies have shown that the PNC is unique to tumor cells and preferentially forms in tumor cells derived from solid tissues. Examination of cancer cell lines from various origins and malignant capacities has shown that PNC prevalence correlates with the malignancy of tumors and has the potential to be developed as a pan-cancer prognostic marker. […] Although the PNC is associated with a DNA locus and a handful of components have been identified, much remains to be investigated regarding the structure and function of the PNC and its mechanistic link to cancer. We have previously shown that PNC prevalence reduction is a valid strategy to identify compounds that can be used to study the structure and function of the PNC. It is necessary, however, to create a screening platform that is able to test a large number of compounds in an automated fashion. Here we report the development and robustness of an automated whole-cell phenotypic image-based screening assay that is capable of identifying such compounds.
PNC High Content Imaging Assay Procedure: 1. Cells at a density of 75-90% confluency in T175 flasks were harvested using 7 ml TrypLE Express cell dissociation reagent. After dissociation (5 minutes room temperature incubation) 10 ml of complete media was added to the TrypLE/cell suspension. The liquid was transferred to a 50 ml Conical tube and cells were pelleted at 1000 RPM for 5 min. Supernatant was removed and cells were resuspended to a final density of 150-200 cells/ul in complete media. 2. Cells were plated in 5 ul volume (750-1000 cells/well) into 1536 well Black uclear Aurora Low Base plates and allowed to recover and adhere at 37 C in a humidified 5% CO2 incubator for 4 hours. 3. After 4 hour incubation, compound libraries (23 nl of […] in columns 5-48) were transferred to the plates in duplicate using a 1536 well pintool. Camptothecin positive control (59 uM final) was added to column 2 and 1:3 dilutions of camptothecin was added to column 3. DMSO negative controls were present in columns 1 and 4. 4. After a 16 hour incubation in the 37 C incubator, cells were fixed by the addition of 4 ul of 6% EM grade paraformaldehyde (containing 0.1% triton X 100) directly to the cells. The plates were incubated at room temperature for 20 minutes. The liquid was removed using a 32 channel Kalypsys aspirator and the fixed cells were washed twice with 5 ul PBS followed by a final addition of 5 ul PBS containing 1 ug/ml Hoechst 33342. 5. Fixed plates were sealed and sotred at 4C until imaged. 6. Plates were imaged on an InCell 1000 automated microscope using a 20 x objective, a standard FITC filter set, no camera binning, and an exposure time of ~100-150 msec/well. 7. Data analysis. PNC prevalence was determined using the Multitarget analysis module from InCell Workstation software (V3.5 ) and analysis was run on a quad core workstation using the Incell Developer Toolbox (V1.7). […]
Regarding `CCc1ccc(N2CC(C(=O)NC3=NCCS3)CC2=O)cc1` (stereo not given), the activity change (PNC), negative = inhibition was 10.4%.
In the case of `CC(=O)Nc1cccc(/C(C)=N/NC(=O)c2c(-c3ccccc3Cl)noc2C)c1`, the activity change (PNC), negative = inhibition is -109% (active).
On to `N/C(=N\c1nc2ccccc2o1)NC(=O)C(Cc1ccccc1)N1C(=O)c2ccccc2C1=O` (stereo not given), for which the activity change (PNC), negative = inhibition is -100% (active).
The result for `CN(C)CCNC(=O)/C(=C/c1cccc([N+](=O)[O-])c1)NC(=O)c1ccccc1` reads -1.37%.
For `O=C(CSc1nc(-c2ccco2)cc(C(F)(F)F)n1)N1CCc2ccccc2C1`, the activity change (PNC), negative = inhibition is -123% (active).
As to `CCOC(=O)c1nnn(-c2nonc2-n2cccc2)c1CN1CCC(C(=O)OCC)CC1`, the activity change (PNC), negative = inhibition is 10.9%.
For the compound `CCCCNc1nc2c(c(=O)[nH]c(=O)n2C)n1CCOc1ccccc1`, the activity change (PNC), negative = inhibition was 44.9%.
As for `Cc1cccc(C(=O)NCC(=O)OCC(=O)N2CC3(C)CC2CC(C)(C)C3)c1` (stereo not given), the figure is -3.76%; as for `CCOC(=O)c1c(NC(=O)c2ccc(Br)o2)sc2c1CCCC2`, 2.82%.
For `Cc1ccc(NC(=O)COC(=O)CCc2nc3ccccc3n2-c2ccccc2)c(C)c1`, the activity change (PNC), negative = inhibition was 55.5%.
`COc1cccc(NC(=O)CN2CCN(c3nc(-c4cccc(OC)c4)cs3)CC2)c1`: the activity change (PNC), negative = inhibition is 43%.
`O=C(CN1C2=NCCN2c2ccccc21)c1cccs1`: the activity change (PNC), negative = inhibition is -2.86%.
Consider `O=C(c1cccs1)n1nc(NCc2ccccc2)nc1NCc1ccccc1`, for which the activity change (PNC), negative = inhibition is -4.14%.
`Cc1cc(C)cc(NC(=S)NCCc2c[nH]c3ccccc23)c1`: the activity change (PNC), negative = inhibition was 22.2%.
With `O=C(NC1CCN(C(=S)NCc2ccco2)CC1)c1ccc(F)cc1`, the activity change (PNC), negative = inhibition was -100% (active).
`CCC(NC(=O)c1ccccc1NC(=O)c1ccccc1)C(=O)NNC(=O)CSc1nc2ccccc2o1` (stereo not given): the activity change (PNC), negative = inhibition was -4.05%.
`Cc1ccc(O)c(CNc2nc3ccccc3n2C)c1`: the activity change (PNC), negative = inhibition was -1.77%.
Regarding `COCCn1c(=O)[nH]c2cc(C(=O)NCc3cccnc3)ccc2c1=O`, the activity change (PNC), negative = inhibition is -86.1% (active).
Turning to `COc1ccc(NC(=O)c2sccc2SCC#N)cc1`, the activity change (PNC), negative = inhibition is -88.1% (active).
For the compound `COC(=O)c1cc(NC(=O)Cc2ccccc2[N+](=O)[O-])ccc1Cl`, the activity change (PNC), negative = inhibition was -21.5%.
As for `CC(Sc1nc(-c2ccccc2)cc(C(F)(F)F)n1)C(=O)Nc1ccc2c(c1)OCO2` (stereo not given), the figure is -18%; as for `COC(=O)C1=C(C)N(C)C(C)=C(C(=O)OC)C1c1cccc(Br)c1`, 20%.
With `CCOc1ccc(N2C(=O)/C(=C/c3ccc(C)o3)N(C)C2=S)cc1`, the activity change (PNC), negative = inhibition is 15.7%.
As for `COc1ccc(NC(=O)COC(=O)c2ccc(NS(=O)(=O)/C=C/c3ccccc3)cc2)cc1`, the activity change (PNC), negative = inhibition was -91.4% (active).
For `COc1ccc(C/C(C)=N/NC(=O)c2cc(C)oc2C)cc1`, the activity change (PNC), negative = inhibition was 15.4%.
For `COCC(C)n1c(C)cc(C(=O)CSc2cc(C)c3ccccc3n2)c1C` (stereo not given), the activity change (PNC), negative = inhibition was -11.6%.
With `Cc1cc(O)ccc1NC1=CC(=O)CC(C)(C)C1`, the activity change (PNC), negative = inhibition was -15.4%.
For the compound `O=C(COc1ccc(Cl)cc1)N1CCN(S(=O)(=O)c2ccc(Cl)cc2)CC1`, the activity change (PNC), negative = inhibition is -28.2%.
Regarding `CC(=O)CCC(=O)c1ccc2ccccc2c1`, the activity change (PNC), negative = inhibition was 36.3%.
For `COc1ccc(C(=O)Nc2c(Cl)cc(Cl)cc2C(=O)N2CCC(C)CC2)cc1`, the activity change (PNC), negative = inhibition is -10.7%.
For the compound `CC(C)(C)C1CCC(=NNC(=O)c2ccc(Br)o2)CC1` (stereo not given), the activity change (PNC), negative = inhibition is 30.8%.
On to `NS(=O)(=O)c1ccc(CCNC(=S)Nc2ccc(S(N)(=O)=O)cc2)cc1`, for which the activity change (PNC), negative = inhibition was 74.6%.
Take `NC1=NC(=O)C(Cc2cccc(Cl)c2Cl)S1` (stereo not given): the activity change (PNC), negative = inhibition was -13.4%.
As for `Cc1cc(F)ccc1S(=O)(=O)N1CCCOC1CNC(=O)C(=O)NCCC1=CCCCC1` (stereo not given), the figure is 14.2%.
In the case of `O=C(OCN1C(=O)c2ccccc2C1=O)/C(=C\c1ccco1)NC(=O)c1ccccc1`, the activity change (PNC), negative = inhibition is 73.8%.
`Cc1cccc(NC(=O)C2CCN(S(=O)(=O)c3cccc4cccnc34)CC2)c1`: the activity change (PNC), negative = inhibition was 20.6%.
Take `COCCOC(=O)C1=C(C)N=c2s/c(=C\c3cccs3)c(=O)n2C1c1cccs1` (stereo not given): the activity change (PNC), negative = inhibition is -82.9% (active).
As for `Cc1ccc(C(=O)CNc2ccc(F)cc2)cc1`, the activity change (PNC), negative = inhibition is 23.7%.
As for `COC(C(=O)Nc1ccc(C(C)=O)cc1)c1ccccc1` (stereo not given), the figure is -124% (active); as for `C=CCn1c(SCc2c(C)noc2C)nc2sc3c(c2c1=O)CCC(C)C3` (stereo not given), -26.1%; as for `Cc1[nH]c2ccccc2c1C(=O)CSCC(=O)O`, -15.7%.
On to `COc1ccccc1N1N=C(c2cccs2)CC1c1ccccc1` (stereo not given), for which the activity change (PNC), negative = inhibition is -19.6%.
`Cc1onc(-c2ccccc2)c1C(=O)N1CCOCC1`: the activity change (PNC), negative = inhibition is -109% (active).
The result for `CC(OC(=O)CNS(=O)(=O)/C=C/c1ccccc1)C(=O)Nc1ccc(S(=O)(=O)N2CCCC2)cc1` (stereo not given) reads 64.4%; that for `Cc1ccccc1NC(=O)CNc1ccccc1N1CCCCC1`, -94.9% (active).
